# TRHR agonist: activates the human TRH receptor. 360,000 tested, 0.18% active. TRHR cells, calcium flux fluo-8, FDSS agonist mode. activation, % at 2 µM
#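 TRHR-expressing cells, plated overnight in medium with 10% serum, were loaded with fluo-8 calcium dye at room temperature. After a 10 s baseline, library compound was pin-added and calcium release was recorded kinetically (ex 480/em 530) as agonist response.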
# D1 antagonist: blocks dopamine activation of the human D1 receptor; P21728; HEK293 TREx D1 cells, calcium flux, dopamine EC80; hits give low values; activity change, negative = inhibition, % at 10 µM; 360,000 tested, 3.2% active; AID 504652; in the data active means activity change below about -30%
# Target sequence (P21728 whole entry, looked up): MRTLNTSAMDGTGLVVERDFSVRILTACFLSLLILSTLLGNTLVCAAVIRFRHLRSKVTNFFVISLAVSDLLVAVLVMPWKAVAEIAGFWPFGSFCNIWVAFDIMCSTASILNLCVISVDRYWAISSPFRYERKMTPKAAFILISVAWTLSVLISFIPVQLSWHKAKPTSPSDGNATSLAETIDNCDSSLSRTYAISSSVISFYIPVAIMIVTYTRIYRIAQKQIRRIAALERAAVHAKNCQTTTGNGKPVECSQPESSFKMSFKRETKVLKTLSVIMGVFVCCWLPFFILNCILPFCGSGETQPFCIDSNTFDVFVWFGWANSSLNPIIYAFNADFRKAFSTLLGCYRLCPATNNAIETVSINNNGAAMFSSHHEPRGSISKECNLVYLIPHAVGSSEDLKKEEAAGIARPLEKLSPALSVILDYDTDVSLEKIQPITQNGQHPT
#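 Calcium flux readout: force-coupled, inducible Hek293 Trex D1 line, cells induced overnight at 30 C with tetracycline, dye-loaded 30–90 min at RT. Antagonism scored against EC80 dopamine challenge given 180 s after compound.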
# D1 potentiator: enhances dopamine response at the human D1 receptor | potentiation, % at 10 µM | P21728 | 360,000 tested, 0.036% active | AID 504651 | HEK293 TREx D1 cells, calcium flux, dopamine EC20 potentiation; in the data active means potentiation above about 30%
# TRHR PAM: allosteric enhancers of human TRH receptor. P34981. TRHR cells, fluo-8 calcium fluorescence, EC20 TRH enhancement. enhancement, % at 2 µM. 360,000 tested, 0.66% active; in the data active means enhancement above about 30%
#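 Enhancer read-out: after compound pinning and an initial kinetic agonist-mode read, an EC20 of TRH (10 nM final) was injected and fluo-8 calcium signal (Ex 480/Em 530) followed at 1 s/cycle for 100 cycles in TRHR-expressing cells.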
# D1 agonist: human D1 receptor agonism; P21728; HEK293 T-REx D1 cells, calcium flux, agonist mode; activation, % at 2 µM; 360,000 tested, 1% active; AID 504660
#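 Inducible HEK293 T-REx D1 cells, force-coupled to calcium signalling, were plated at 4000 cells/well with tetracycline and held overnight at 30 C. After no-wash calcium dye loading, compound-evoked calcium rise over 180 s flagged agonists.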
# A number is an active result; i = inactive; nt = not tested or not shown; ! = not confirmed by another sample. A selection: hits, their analogues and other compounds. The true share with any hit is near 4.7%. Unless noted, no stated cut-off is given here; in the data, active means activation above about 30%; inactive means the rest.
SMILES,TRHR agonist,D1 antagonist,D1 potentiator,TRHR PAM,D1 agonist
C=CCn1c(SCC(=O)N2CCOCC2)nc(O)cc1=O,i,i,i,i,i
COc1ccc(CCN2C(=O)CSC2=Nc2ccc(C)cc2C)cc1OC,i,i,i,i,i
COC(=O)c1sc(S(=O)(=O)N2CCC(C(N)=O)CC2)c(C(=O)OC)c1C,i,i,i,i,i
COC(=O)c1cc(CSc2nc3ccc(C)cc3[nH]2)oc1C,i,-47.0,i,i,i
Cc1cc(C)c2c(=O)n(CC(=O)Nc3cccc(F)c3)sc2n1,i,-32,i,i,i
O=C(O)c1cccc(-n2c(/C=C/c3ccccc3)nc3ccccc3c2=O)c1,i,i,i,i,i
COc1ccccc1N1CCN(C2CCCN(C(=O)CN3CCCC3=O)C2)CC1 (stereo unspecified),i,-31.7,i,i,i
CCOC(=O)C1=C(C)N=c2s/c(=C/c3ccc(OCC(=O)O)cc3)c(=O)n2C1c1ccc(F)cc1 (stereo unspecified),i,i,i,i,i
C/C(=N\NC(N)=O)c1ccc(-n2ccnc2)cc1,i,-43.8,i,i,i
O=C(NCc1ccc2c(c1)CCN2C(=O)c1ccncc1)c1ccccc1F,i,i,i,i,i
COc1ccc(S(=O)(=O)NCc2ccccn2)cc1NC(=O)c1ccccc1C,i,i,i,i,i
COc1cc(Cl)c(C)cc1NC(=O)C1CCN(c2nc3ccccc3n3cccc23)CC1,i,i,i,i,i
CCOC(=O)c1cnc(Nc2nc3ccccc3o2)nc1CN1CCN(C)CC1,i,-56.3,i,i,i
COc1ccccc1NC(=O)c1ccc2oc(=O)c(S(=O)(=O)c3ccccc3)cc2c1,i,-56,i,i,i
CCc1cccc(NC(=O)Nc2ccc3c(c2)N(C)C(=O)c2ccccc2S3)c1,i,-38.9,i,i,i
CCOc1ccc(CC(=O)Nc2c(C(=O)c3ccc(Cl)cc3)oc3ccccc23)cc1OCC,i,i,i,i,i
NC(=O)c1c(NC(=O)c2ccccc2C(=O)O)sc2c1CCCC2,i,i,i,i,i
CCc1ccccc1NC(=O)CSc1ncc2c(n1)-c1cc(Cl)ccc1N(Cc1ccccc1)S2(=O)=O,i,-50.2,i,i,i
Cc1cc(N2CCN(S(=O)(=O)c3ccc4c(c3)OCCO4)CC2)n2ncnc2n1,i,-46,i,i,i
COc1ccc(C(c2sc3nc(C)nn3c2O)N2CCN(Cc3ccccc3)CC2)cc1OC (stereo unspecified),i,-51,i,i,i
CCN(CC(=O)Nc1c(F)cccc1F)C(=O)CNC(=O)c1ccc2ccccc2c1,i,i,nt,i,i
O=C(CCc1nnc2n(CCc3ccccc3)c(=O)c3ccccc3n12)NCCCN1CCCCC1,i,-56,i,i,i
COc1ccc(N2CCN(C(=S)Nc3ccccc3)CC2)cc1,i,i,i,i,i
CCC(CC)C(=O)Nc1c(C(=O)N2CCN(c3ccccc3F)CC2)oc2ccccc12,i,i,i,i,i
COc1ccc(S(=O)(=O)N2CCC(C(=O)Nc3ccc(Oc4ccccc4)cc3)CC2)cc1OC,i,i,i,32,i
SMILES,TRHR agonist,D1 antagonist,D1 potentiator,TRHR PAM,D1 agonist
Cn1cnnc1SCc1ccc(C(=O)N/N=C/c2cccs2)cc1,i,i,i,i,i
COc1ccc(N(CC(=O)NCCOc2ccccc2)S(=O)(=O)c2ccc(C)cc2)cc1,i,i,i,i,i
Cc1c(C(=O)NCc2ccc(N(C)C)cc2)oc2c1-c1nn(Cc3cccc(Cl)c3)cc1CC2,i,i,i,i,i
COc1ccc(OCC(O)Cn2c(=N)n(CCN3CCCCC3)c3ccccc32)cc1 (stereo unspecified),i,i,i,i,i
N#Cc1ccccc1Cn1c(=O)n(CCCC(=O)NCc2ccc3c(c2)OCO3)c(=O)c2sccc21,i,i,i,i,i
CCOc1ccc(C(=O)Nc2ccc(N3CCN(C(C)=O)CC3)cc2)cc1[N+](=O)[O-],i,i,i,i,i
COc1ccc(Cl)cc1N1CCN(CCNC(=O)Nc2ccccc2C)CC1,i,i,i,i,i
CCCCOc1ccc(S(=O)(=O)NC(=O)NCc2ccc(OCCC)cc2)cc1,i,-38,i,i,i
Cc1ccc(S(=O)(=O)c2nnn3c2nc(NC2CCCCCC2)c2sccc23)cc1C,i,i,i,i,i
COC(=O)c1sc(S(=O)(=O)N2CCN(c3ccc(OC)cc3)CC2)c(C(=O)OC)c1C,i,-40.0!,i,i,i
Cc1sc2ncn(CC(=O)N3CCN(c4ccccc4F)CC3)c(=O)c2c1S(=O)(=O)N1CCN(c2ncccn2)CC1,i,i,i,i,i
FC(F)(F)c1nnc(Nc2ccc(Cl)cc2)s1,i,-30.0,i,i,i
Cc1ccc(C)c(C(=O)CCC(=O)OCn2nnc3ccccc3c2=O)c1,i,-64,i,i,i
CC(C)CN(C(=O)COC(=O)c1ccccc1SCC(=O)NC1CCCCCC1)C1CCS(=O)(=O)C1 (stereo unspecified),i,-42,i,i,i
Cc1cc(-c2ccc(C)c(S(=O)(=O)NCCc3ccc(S(N)(=O)=O)cc3)c2)on1,i,-63.5!,i,i,i
CC(O)c1cccc(NC(=O)CCCc2ccccc2)c1 (stereo unspecified),i,i,i,i,i
CCN(CCCNC(=O)CN(C)S(=O)(=O)c1ccc2c(c1)CCC(=O)N2)c1cccc(C)c1,i,i,i,i,i
Cc1c(C(=O)Nc2ccc(OC(F)(F)F)cc2)sc2nc3n(c(=O)c12)CCC3,i,i,i,i,i
CCOC(=O)CC(=O)Nc1nc2ccccc2s1,i,i,i,i,i
CN(c1ccc(C(=O)N2CCCCCC2)cc1)S(=O)(=O)c1ccc(Cl)cc1,i,-38,i,i,i
C/C(=N\Nc1ccc(Cl)c(C(=O)O)c1)c1ccccn1,i,i,i,i,i
COc1ccc(Cl)c(N2CCN(CCCNC(=O)Nc3ccc(C)cc3)CC2)c1,i,-59.6,i,i,i
COc1ccc(C(=O)c2sc(Nc3ccccc3)nc2N)cc1OC,i,i,i,33,i
COc1ccc(OCC(O)CNCCOc2ccccc2OC)c(C(C)(C)C)c1 (stereo unspecified),i,i,i,i,59
COc1ccc(NC(=O)C(C)N2Cc3ccccc3C2=O)cc1OC (stereo unspecified),i,i,i,i,i
CCCCNc1c2c3c(cccc3n(C)c1=O)C(=O)c1ccccc1-2,94.4,-46.7,i,i,326.2
CC(CCc1ccccc1)NC(=O)CCc1cn(C)c2ccccc12 (stereo unspecified),i,-44.1,i,i,i
O=C(/C=C/c1ccccc1)Nc1cccnc1Oc1ccccc1F,i,-39.3,i,i,i
Cc1nc(C/C(=N\N)c2ccc(O)cc2O)cs1,i,-32,i,i,i
CN(C)CCNc1ncnc2c1cnn2-c1cccc(Cl)c1,i,i,i,i,37
